Laboratory results taken from PubChem BioAssay (NCI).
About 83,000 compounds went through this panel and 20% of them were active in at least one assay; those are over-represented in the sample as a whole.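 Plates (96-well) were seeded with cells, treated with compound at one concentration, and incubated for 48 hours before percent growth was determined.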 Values without a mark were called inactive. Active and inactive are the calls of the source. The calls were made as follows: active = growth percent below 10; inactive = the rest.

Columns and labels:
Test in all cases: NCI-60 one-dose screen, 48 h (100 = growth as untreated, 0 = no growth, -100 = all killed)
Conditions in all cases: 10 µM unless noted
SR leukemia = system: SR leukemia
RPMI-8226 leukemia = system: RPMI-8226 leukemia
OVCAR-5 ovarian = system: OVCAR-5 ovarian
OVCAR-4 ovarian = system: OVCAR-4 ovarian
SK-OV-3 ovarian = system: SK-OV-3 ovarian
IGROV1 ovarian = system: IGROV1 ovarian
OVCAR-3 ovarian = system: OVCAR-3 ovarian
HS 578T breast = system: HS 578T breast
NCI/ADR-RES ovarian = system: NCI/ADR-RES ovarian
OVCAR-8 ovarian = system: OVCAR-8 ovarian

SMILES | growth (SR leukemia) | growth (RPMI-8226 leukemia) | growth (OVCAR-5 ovarian) | growth (OVCAR-4 ovarian) | growth (SK-OV-3 ovarian) | growth (IGROV1 ovarian) | growth (OVCAR-3 ovarian) | growth (HS 578T breast) | growth (NCI/ADR-RES ovarian) | growth (OVCAR-8 ovarian)
N#Cc1cccc(CN2CCC3=C(C2)C(=O)N(Cc2ccc(Cl)cc2)C2=NCCN23)c1 | 32.9% | 17% | 38.6% | 20.4% | 27.8% | 54.4% | 23.4% | 45.5% | 13.5% | 
COc1cc(OC)cc(C(=O)Nc2cccc(C#Cc3cccc4[nH]nc(N)c34)c2)c1 | 16.6% | 18.6% | 39.5% | 53.9% | 39.1% | 20.4% | 12.2% | -21.9% (active) | 34.2% | 
c1ccc(C(c2nc3ncncc3[nH]2)N2CSc3nc4ccccc4n3C2)cc1 (configuration not stated) | 111% | 104% | 103% | 99.7% | 102% | 99.9% | 105% | 108% | 104% | 
COc1ccc(Cn2cc3c(c2-c2cc(OC)c(OC)c(OC)c2)CCc2c(CN4CCOCC4)noc2-3)cc1 | 23.8% | 28.3% | 32.1% | 52.8% | 54.2% | 28.3% | 2.5% (active) | 15.3% | 8.51% (active) | 
COc1ccc(NC(=O)CSc2nnc(-c3ccc4nc(-c5ccccc5)[nH]c4c3)o2)cc1 | 91.2% | 79.1% | 101% | 100% | 108% | 92.9% | 110% | 105% | 101% | 
CN(C)CCCOc1ccc2c(c1)CN(C(=O)c1cc(C(=O)N3Cc4cccc(F)c4C3)ccc1O)C2 | 96.8% | 98.9% | 108% | 99% | 112% | 113% |  | 92.9% | 107% | 
Cc1ccc2sc3c(c2c1)OC(N)=C(C#N)C3c1ccc(Cl)cc1 (configuration not stated) |  | 93.2% | 93.4% | 91.1% | 85.7% | 65.2% |  | 78.3% | 76.2% | 96.7%
O=C(NCc1ncc[nH]1)c1ccc(-c2nc3ccc4[nH]ncc4c3c3c2CCCC3)cc1 | -52.6% (active) | 45% | 62.1% | 14.5% | -16.8% (active) | 3.6% (active) | 3.38% (active) | -12.8% (active) | 90.2% | 
Cc1cc(-c2ccc(Cl)cc2)n(Cc2nnc(SCC(=O)Nc3ccc(S(N)(=O)=O)cc3)n2C2CCCCC2)n1 |  | 102% | 107% | 109% | 106% | 104% |  | 100% | 106% | 
Cc1ccc(CSc2nc(-c3ccc(Cl)cc3)c(C#N)c(N3CCNCC3)n2)cc1 | -10.6% (active) | 69.4% | 99.7% | 89.3% | 117% | 66.8% | 82.9% | 80.1% | 94.5% | 
CC(C)(C)c1ccc(CC(=O)Nc2sc3c(c2C(N)=O)CCC(=O)C3)cc1 |  | -20.7% (active) | 7% (active) | -32.2% (active) | 9.81% (active) | 8.85% (active) | -36% (active) | 33.6% | 3.51% (active) | 11.1%
c1cn2c(ccc3nc(-c4cn[nH]c4)c4c(c32)CCCC4)n1 |  | 80.7% | 99.4% | 77.9% | -10.1% (active) | 45.3% |  | 31.5% | 77.3% | 57.1%
C#CCOc1ccc(/C=N\Nc2nc(-c3ccc(C)cc3)cs2)cc1OC | 83.2% | 68.3% | 96.8% | 76.8% | 87.6% | 92.3% |  | 111% | 96.2% | 
Clc1ccc(N/N=c2/oc3ccccc3cc2-c2cc3ccccc3[nH]2)cc1 | 90.8% |  | 83.4% | 69.5% | 89.6% | 57.2% |  |  | 78.5% | 62.3%
N#Cc1ccccc1Cn1c2nc(=N)c3ccccc3c-2nc2ccccc21 |  | 77.2% | 78.6% | 29.8% | 79.2% | 49.6% | -5.06% (active) | 97.8% | 71.1% | 66.4%
Oc1ccc(CSc2nnc(-c3ccc(Cl)cc3)n2-c2ccccc2)c2cccnc12 | 31% | 16.4% | 57.7% | 38% | 32.6% | 24.2% |  | 25.8% | 4.53% (active) | 
C=CCn1c(SCC(=O)Nc2ccc(C(=O)/C=C/c3cccc([N+](=O)[O-])c3)cc2)nnc1-c1c[nH]c2ccccc12 |  | 11.9% | 96.8% | 74.9% | 106% | 82.7% | 99.8% | 102% | 101% | 90.4%
COc1cc2nc(Cl)nc(Nc3cccc(C4=Nc5c(N)nc(N)nc5NC(c5ccc(Br)cc5)C4)c3)c2cc1OC (configuration not stated) |  | -2.07% (active) | 113% | 103% | 125% | 94.1% | 72.6% | 79.8% | 86.6% | 54.6%
O=C(Nc1cccc(Cl)c1)Nc1nc2ccc([N+](=O)[O-])cc2o1 | 50.8% |  | 47.7% | -3.53% (active) | 12.9% | 20.8% | -13.9% (active) | 36.4% | 10.4% | 6.36% (active)
O=S(=O)(Nc1ccc2c(c1)OCO2)c1ccc(-c2cnc(C3CC3)o2)cc1 | 26.6% |  | 60.7% | 36.3% | 62.1% | 40.6% | 7.46% (active) | 45.5% | 16.6% | 46.8%
O=[N+]([O-])c1cc(/C=N/Nc2nc(N/N=C/c3ccc(Cl)c([N+](=O)[O-])c3)nc(N3CCCCC3)n2)ccc1Cl | 63.2% | -18.3% (active) | 108% | 86.9% | 98.8% | 52.7% | -7.45% (active) |  | 30.2% | 
COc1cccc(C(=O)Nc2cccc(C#Cc3cccc4[nH]nc(N)c34)c2)c1 |  | 39.2% | 69.2% | 67.8% | 86.7% | 59.9% |  | 66.4% | 45.5% | 50.4%
